Compound activity (PubChem BioAssay)
Tau filament bind – binders of human tau filaments | recombinant tau filaments, thioflavin S fluorescence, 15 h; filaments grown with octadecylsulfate alongside compound | Potency, µM (highest dose often 57.1 µM), for inactives: at the top dose activity change, negative = inhibition | 71,000 tested, 2% active | AID 596;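 further: on the % scale 0 is the no-effect control and ±100 the full control effect; actives lower thioflavin S fluorescence by blocking filaments or displacing dye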
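Recombinant tau protein (human, 1 uM final) plus 30 uM ODS in HEPES pH 7.4 with NaCl, DTT and thioflavine S. Compound present from the start; fluorescence at 510 nm after 15 h, 37 C.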
Hsp90 Hop PPI – changes Hsp90-Hop TPR2A binding signal, up or down. AlphaScreen TPR2A-His6 binding biotin-Hsp90 C-terminal peptide. Potency, µM (highest dose often 57 µM), for inactives: top-dose activity change, negative = inhibition. 71,000 tested, 0.44% active. AID 595; active means well fitted curve in either direction with a large enough effect; inconclusive means small, poorly fitted or top-dose-only effect, or another doubt; further: on the % scale 0 is the no-effect control and ±100 the full control effect
PK Bst – modulators of Bacillus stearothermophilus pyruvate kinase; purified pyruvate kinase, luminescence ATP production; ribose 5-phosphate activator present at AC10; Potency, µM; 51,000 tested, 1.2% active; in the data active means potency below about 11 µM; inconclusive means mostly about 12 µM to 25 µM;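 the screen sought inhibitors and activators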;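 further: scaled between full activation by ribose 5 phosphate and full inhibition by luteolin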
15-hLO inh – inhibitors of human 15-lipoxygenase (ALOX15); P16050; purified 15hLO-1, xylenol orange hydroperoxide absorbance; Potency, µM (series often up to 57.1 µM), for inactives: top-dose activity change, negative = inhibition, usual class: inhibitors; 74,000 tested, 1.4% active; AID 887; further: on the % scale 0 is the no-effect control and ±100 the full control effect; nearly all actives have a fitted effect of over 55% in size
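Compounds were preincubated 15 min at room temperature with 40 nM purified human enzyme (25 mM Hepes pH 7.5, 0.01% Triton X-100); 50 uM arachidonic acid reacted 6 min. Fe-xylenol orange detection, 30 min, absorbance ratio 573/405 nm.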
GBA mod – human lysosomal glucosylceramidase modulation | Potency, µM | 48,000 tested, 1.1% active | AID 360 | purified enzyme, resorufin glucoside fluorescence (screen aimed at inhibitors), 20 min; in the data active means potency below about 15 µM; inconclusive means mostly about 16 µM to 33 µM;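 further: the screen sought inhibitors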
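Compounds titrated against 0.2 nM normal enzyme, 30 uM resorufin beta-D-glucopyranoside substrate, citrate/phosphate buffer with taurocholate and tween-20, pH 5.9. Reaction ran 20 min at room temperature; fluorescence (Ex 548/Em 600) gave AC50.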
USP2a inh – blocks human ubiquitin-specific protease USP2a; USP2a enzymatic assay, qHTS inhibition; O75604; Potency, µM (series often up to 38.3 µM), without a hit: top-dose activity change, negative = inhibition, usual class: inhibitors; 60,000 tested, 0.1% active; further: nearly all actives have a fitted effect of over 60% in size
Target sequence (O75604 whole entry, looked up): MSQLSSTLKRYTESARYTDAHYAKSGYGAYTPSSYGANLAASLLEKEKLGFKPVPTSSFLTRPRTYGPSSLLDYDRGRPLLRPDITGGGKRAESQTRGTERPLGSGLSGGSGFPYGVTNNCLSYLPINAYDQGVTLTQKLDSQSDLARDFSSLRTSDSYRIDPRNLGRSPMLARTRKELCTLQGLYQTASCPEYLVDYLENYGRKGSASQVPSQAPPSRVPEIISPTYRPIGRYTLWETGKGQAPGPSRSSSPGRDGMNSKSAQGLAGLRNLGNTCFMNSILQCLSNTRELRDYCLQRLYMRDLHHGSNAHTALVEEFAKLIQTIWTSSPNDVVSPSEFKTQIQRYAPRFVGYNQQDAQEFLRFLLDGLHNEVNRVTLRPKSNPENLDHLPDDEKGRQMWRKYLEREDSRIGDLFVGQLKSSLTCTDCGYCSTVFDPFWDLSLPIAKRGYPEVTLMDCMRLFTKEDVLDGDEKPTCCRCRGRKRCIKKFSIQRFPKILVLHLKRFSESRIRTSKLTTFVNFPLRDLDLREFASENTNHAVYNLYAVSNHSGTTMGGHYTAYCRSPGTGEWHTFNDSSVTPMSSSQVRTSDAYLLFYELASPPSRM
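USP2 core (20 nM final) was preincubated with compound for 30 min at RT in 20 mM Tris-HCl pH 8.0, 2 mM CaCl2, 2 mM beta-mercaptoethanol; Ub-PLA2 (20 nM) plus NBD C6-HPC (20 uM) then added, fluorescence read after 2.5 h.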
The depositor's hits bear a star; i = inactive; u = inconclusive; x = no result shown; ! = not active in a repeat; [ ] = dose if it differs, or a comment. Most compounds without a hit are left out; they make up all but 4.6% or so of the library. Unless noted, the call rests on the fitted dose curve; in most records, active means well fitted curve in the direction sought with a large enough effect; inconclusive means small, poorly fitted or top-dose-only effect, or another doubt; inactive means no such curve, though single readings can be large; an effect the other way counts as inactive or inconclusive. Potency means the concentration at half of the fitted maximal effect.

SMILES	Tau filament bind	Hsp90 Hop PPI	PK Bst	15-hLO inh	GBA mod	USP2a inh
CC(C)c1ccc2oc(-c3ccc(NC(=O)c4ncn[nH]4)cc3)nc2c1	347%	u	i	u	>77	10%
O=C(CCCN1C(=O)c2ccccc2C1=O)Nc1ccc(S(=O)(=O)N2CCOCC2)cc1	1%	-3%	>57	3%	>77	6%
COc1ccccc1N1CCN(C(=O)c2cc3cc(Br)ccc3oc2=O)CC1	-13%	-9%	x	2%	x	x
c1ccc2c3c([nH]c2c1)-c1[nH]ncc1CC3	22%	-7%	3.1*	7%	>77	-12%
CN(C)CCCOC(=O)CCc1ccccc1	-8%	-4%	>57	-1%	>77	-7%
c1ccc(-c2nnc3sc(-c4ccncc4)nn23)cc1	-9%	-5%	x	-7%	>77	6%
COCCNC(=O)CSc1ccc(C)cc1	8%[11.4 µM]	-4%[11 µM]	x	9%[11.4 µM]	x	0%[7.66 µM]
CCCN(CCC)c1ncnc2nc[nH]c12	-10%	-2%	x	-1%	x	x
CC(C)(C)NC(=O)C1CCN(S(=O)(=O)c2ccc(Br)cc2)CC1	-10%	5%	>57	-6%	>77	5%
Cc1[nH]n(-c2ccccc2)c(=O)c1/C=N/O	-7%	-21%	x	-11%	x	-4%
O=C(CC1Sc2ccccc2NC1=O)Nc1cccc(-c2nnc3n2CCCCC3)c1 (stereo unspecified)	18%	-1%	>57	-11%	x	33%
O=C(Nc1ccccc1C(F)(F)F)N1CCCCCC1	-4%	-3%	>57	-5%	>77	7%
N=c1c2c(-c3ccccc3)c(-c3ccccc3)n(Cc3ccco3)c2ncn1Cc1ccco1	i	u	x	25µM*	x	12%
CCOC(=O)Nc1c(C(=O)OC)[nH]c2cccc(OC)c12	1%	4%	>57	3%	>77	2%
COc1cccc(-c2ccc3ncnc(N(C)Cc4ccco4)c3c2)c1	-1%	-20%	x	-22%	x	151%
CC1(C)CC(=O)C2=C(C1)NC(SCC(=O)Nc1ccccc1)=C(C#N)C2c1ccco1 (stereo unspecified)	13µM*	26%	i	-10%	i	20%
CCCCCNC(=O)C(C#N)c1nc2ccccc2nc1N1CCCC1 (stereo unspecified)	-15%	0%	>57	12%	>77	9%
CC(C)=CCc1c(O)cc(O)c2c1O[C@H](c1ccccc1)CC2=O	40µM*	2%	x	2%[25.6 µM]	x	x
O=C(CN1CCCC1)Nc1ccc(NC(=O)Nc2ccccc2Cl)cc1	0%	-1%	>57	-4%	13*	15%
O=C(CSc1nc(-c2ccco2)cc(C(F)(F)F)n1)Nc1ccc2c(c1)OCO2	153%	-3%	>57	-6%	>77	20%
O=C(Cn1c(=O)[nH]n(-c2ccccc2)c1=O)N1CCCc2ccccc21	3%	-1%	>57	-17%	9*	1%
CCOC(=O)c1c(N2C(=O)C3C4C=CC(O4)C3C2=O)sc2c1CCCC2 (stereo unspecified)	28%	1%	x	7.9µM*	x	31%
O=c1cc(-c2ccccc2)[nH]c2nc3ccccc3n12	110%	-2%	1*	-4%	>77	-2%
Oc1cc2c(cc1O)C1c3ccc(O)c(O)c3OCC1(O)C2 (stereo unspecified)	x	x	x	5µM*	x	0%
CCCCOC(=O)Cn1c(=N)n(CCN2CCOCC2)c2ccccc21	9%	-9%	>57	-5%	>77	0%
SMILES	Tau filament bind	Hsp90 Hop PPI	PK Bst	15-hLO inh	GBA mod	USP2a inh
Cc1c(C)n(CC(O)CN2CCCCCC2)c2ccccc12 (stereo unspecified)	13µM*	-5%	x	u	x	6%
COc1cc(/C=N/O)ccc1OCc1ccc(C(=O)O)cc1	x	x	0.39*	x	x	x
O=c1cc(-c2ccc(O)c(O)c2)oc2ccccc12	x	x	x	1.6µM*	x	-6%
COc1ccc(C2C(C#N)=C(N)Oc3cc(O)ccc32)cc1OC (stereo unspecified)	143%	-3%	>57	10µM*	>77	-3%
O=C1N=c2ccccc2=C1c1sc(=S)n(CC2CCCO2)c1O (stereo unspecified)	-11%	-3%	x	-5%	x	-1%
COc1ccccc1-c1cncnc1NCCNC(C)=O	-16%	-13%	x	10µM*	x	-20%
CCCCCCNC(=O)C(C#N)c1nc2ccccc2nc1N1CCCC1 (stereo unspecified)	-9%	0%	>57	2%	>77	15%
COc1ccc2c(=O)c3c(=O)n(Cc4ccco4)c(-c4ccccc4)nc3oc2c1	2.5µM*	-7%	>57	-2%	>77	38%
O=C(NCCN1CCOCC1)c1cccc(Cl)c1	6%	-3%	>57	-5%	u	1%
c1ccc2nc3c(nc2c1)[nH]c1ccccc13	21%	u	4.1*	-20%	>77	4%
Cn1c(SCC(=O)Nc2ccc3cn[nH]c3c2)nnc1-c1cnccn1	-7%	-2%	>57	11%	>77	2%
CC1CCCCN1c1nc(-c2ccncc2)nc2ccccc12 (stereo unspecified)	20%	5%	>11	u	i	10µM*
N=C1C=CC=C2C1=NC1(CCCCC1)N2O	16µM*	u	x	-13%	x	16%
O=C(O)c1cc(O)c2c(c1)C(=O)c1cccc(O)c1C2=O	421%	0%	>26	13µM*!	x	x
CS(=O)(=O)N1CCC[C@@]2(CCN(c3ncccn3)C2)C1	-4%	0%	x	-2%	x	13%
CSC(=NC1CCCCC1)NS(=O)(=O)c1ccccc1	1%	5%	>57	1%	u	0%
N#Cc1cccc(-n2nnnc2-c2ccc3c(c2)OCO3)c1	-11%	-1%	>57	-3%	>77	x
